Experiment in all cases: MAPPIT interaction score (arbitrary units); higher = stronger binary interaction signal, active = hit call of the paper
In one test the target is l(3)neo38. The note with it: MAPPIT configuration: N-N; pair source set: Lit-BS-16.
For a further test, the target named is lola. Particulars: pair source set: RRS.
Another test has as its target mei-P22. The note with it: MAPPIT configuration: N-N; pair source set: screen_2.
In another test the target is laza. The note with it: MAPPIT configuration: N-N; pair source set: screen_2.
Another test addresses mira. The note with it: MAPPIT configuration: N-C; pair source set: Lit-BM-16.
The next test has as its target nos. Particulars: pair source set: Lit-BM-16.
A further test has as its target kappaB-Ras. Particulars: MAPPIT configuration: N-N; pair source set: DPIM.
The target in the next test is lwr. Particulars: MAPPIT configuration: N-N.
The next test has as its target mal. Particulars: MAPPIT configuration: N-N; pair source set: Lit-BS-16.
In another test the target is otp. The note with it: MAPPIT configuration: N-N; pair source set: screen_2.
A further test deals with mod(mdg4). Particulars: pair source set: Lit-BM-16.
A further test has as its target su(Hw). Particulars: MAPPIT configuration: N-C; pair source set: Lit-BM-16.
In another test the target is mnb. The note with it: MAPPIT configuration: N-N; pair source set: Finley_Y2H.

A number with no mark means an inactive call.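 The calls were made as follows: active = MAPPIT score above the 99th percentile of random reference set scores in the same batch; inactive = at or below it.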
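Also: HEK293T cells with Epo stimulation, STAT-responsive firefly luciferase reporter, fold induction versus unstimulated cells divided by the larger fold induction of two negative controls lacking either bait or prey.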

B1: Pdk1 (protein)
chain: MKCKSWSNKINNYVVRKIKSIKINGTQQQLQLPGSGASGIAAAAVITVASDCGENCSSNGTEHQQHFNIATTTATSATEATMPAMAKEKASATVSLGESNFRDINLKDLAVVVEAASRLHHQQNVCGCGAVSSTENNNNSRYGSSKYLTNGHTSPLAAAVASNSSSVATTPHCRMLHNCSLQQYQNDIRQQTEILDMLRQQHQQGYQSQQQQQQPQQQQEQQQQQEQSQQQQQLQNPAPRRSPNDFIFGRYIGEGSYSIVYLAVDIHSRREYAIKVCEKRLILRERKQDYIKREREVMHQMTNVPGFVNLSCTFQDQRSLYFVMTYARKGDMLPYINRVGSFDVACTRHYAAELLLACEHMHRRNVVHRDLKPENILLDEDMHTLIADFGSAKVMTAHERALATEHCSEQRRSNSDEDDEDSDRLENEDEDFYDRDSEELDDGDDEQQQEEMDSPRHRQRRYNRHRKASFVGTAQYVSPEVLQNGPITPAADLWALGCIVYQMIAGLPPFRGSNDYVIFKEILDCAVDFPQGFDKDAEDLVRKLLRVDPRDRLGAQDEFGYYESIRAHPFFAGIDWQTLRQQTPPPIYPYLPGVSQDEDFRSSYTVPGDLEPGLDERQISRLLSAELGVGSSVAMPVKRSTAKNSFDLNDAEKLQRLEQQKTDKWHVFADGEVILKKGFVNKRKGLFARKRMLLLTTGPRLIYIDPVQMIKKGEIPWSPDLRAEYKNFKIFFVHTPNRTYYLDDPEGYAIHWSEAIENMRKLAYGDPSSTSAVSCSSGSSNSLAVISNSSAASSSNSPTVKRSSPVNAPQASTASDNRTLGSTRTGTSPSKKTASK
On to B1, for which the MAPPIT interaction score in the test with l(3)neo38 is 1.81.

B2: CG3262 (protein)
chain: MERLLINTIWRSYATKLTGSQVKLMARGLPKKQPIIGVQDIIVVASGKGGVGKSTVAVNFACSLAKLGKRVGLLDGDIFGPTIPLLMNVHGEPVVNDKNLMIPPQNYNVKCLSMGMLTPVETSVIWRGPLVMSAIQRLLKGTDWGLLDVLVIDTPPGTGDVHLSLSQHAPITGVILVTTPHTAAVQVTLKGASMYEKLNVPIFGVVENMKYTICQNCNQRLEFFKDSRISSLPRKLISLPLDSRIADSNESGVPVVIKYPDSKYSYLFTQLAEEITQILNEQRCNQNQNNSAH
As to B2, the MAPPIT interaction score was 0.425 in the test with lola (MAPPIT configuration: N-C) and 0.0633 with lola (MAPPIT configuration: N-N).

B3: mei-P22 (protein)
chain: MDRTTVVPSPASTYCSFMGGSQHSPLRRSQRLIDKENRDLQKIPPKSLSPQLFGNTEDDYSELLLQQGKVVHLKPAAKLVPVRSSDNLVHLGSRDKVVPLKTSNRIVHLKPPYKIIHLKSLDEVEKTVKKKNNIQKEVHQRNSQRRSIQCTPKKRGRKPKQPAKKLQSRISTDQLGSTPSPSKLPAKYPAHFVHQLPPAEDSSCATRRRSLSAPAMQLSDLSLTPDEIQTPERRGEIVNKSPSDLDSDVSLNFSLSDSIGEIFGTKDISSILTMQRPRQYILLEEHLPTLATMLNVDLERLRCVLDITQGLSHEQILRFPIKHEEDELEVP
Turning to B3, in the test with mei-P22, the MAPPIT interaction score was 4.86 (active).

B4: Es2 (protein)
chain: MSATTRTPATPGTPGTPGSLAMEVARVQNSALAEFKKPTAMVRHKNKPKILTEEKYIEEMSKIIQRDFFPDLERLRAQNDYLDAESRRDFVQMAEIRERYSLGRISGTGRSTSRRNNAMSPATFETPVSQAKCSNTPLPNSRATDTPFSTDGSEKSDAEGRDTTAKLSLDAFLQKYTSEDNQSFQEIIETAEAKLRQKYAVLYNHEKLSAEQLQRALMLPSIETQFEEPDPLRKIETWNYTNMNSIMYVPDGVEYTEEERVQLAERKQSIQHNATRLPDEAKHREMDTKKLNDEVPQNGAGGATATPKVRGFDLLRSPSPRPGEAFSPIMTWGEIDGTPFRLDGGDTPLRPTQGPSFRINENSRRENIAIALAERVSERMRNQKQMALDTARRNIGSPLIRTNMERLASMSPAAQLLATGKLGIRGTPRLRHTPSPMSGRKRKVTPGVVRSTNTPILGEPKPKQQAKISTPAKNVTIDTGSTLTDDLLKIPTKRRTAADFF
On to B4, for which the MAPPIT interaction score with laza is 0.373.

B5: brat (protein)
chain: MASSPTPSLDSMRGGANSIESYEHAGYLSDSPLTLSGSSPPASDSAICSDEYTGGSSVKSRSEVTVINGHHPISASVSSSSSASSSSCSSSSSSSSSSSSSSSSTSGLSGCGSTSSSVISANNVASSNGPGVIGSNLQSSNNGGNSGISSLVVGAGKGSNSSSNSSSSNTSANGSPPRCTACKSKCSDAVAKCFECQSYLCANCVTAHEFMHCFNGHNVCLIKGFEASTTGTPLSVGSPSNNPASNEFKYASSLTMMLQQQQQLDSQQQQQQQQLLPAQPMSQLSKIVLAAAAQANSQEQQREDSIYGSLHPQQQQQQQQQQQRQLFCPRHKQELLKFSCRTCCILVCKECIVLEHSTGLHELENVQSPGMTTSTGSTANESALQTLLADMRGKIGEIVGIAGNSDQNLTKVKLQYQKAHNELNETHQFFASMLDERKTELLKELETLYTAKVNSNNSWQQRSRDLIDKGLATCEAVERSPAPPSSLLTEALLLRKSLEQQLQTGIQEMQLPFEIEFMSNYQSIQAGVRNTFGYIRANSSDGGPTGMSLTSNGHGKQPPIARPTQSASNSSASSAGSGHHGHHQQSHHHGHHNHHQTAHHQQLQAQSSLHGLGLGLSGASLLDSSSSAGGAVGAFSNGGLLLGGRDRNALAVEQHFGELMPKRGGGGYTGSNGSATSAVAHYNPYEKWSNGGSDNLFSSVTSGVSGSSAVADAFASLSAVGGSVVSGAGAGGSTVSSESLLDLTNKLLSATIYPPKSQIKRQKMIYHCKFGEFGVMEGQFTEPSGVAVNAQNDIIVADTNNHRIQIFDKEGRFKFQFGECGKRDSQLLYPNRVAVVRNSGDIIVTERSPTHQIQIYNQYGQFVRKFGATILQHPRGVTVDNKGRIIVVECKVMRVIIFDQNGNVLHKFGCSKHLEFPNGVVVNDKQEIFISDNRAHCVKVFNYEGQYLRQIGGEGITNYPIGVGINSNGEILIADNHNNFNLTIFTQDGQLISALESKVKHAQCFDVALMDDGSVVLASKDYRLYIYRYVQLAPVGM
As to B5, the MAPPIT interaction score with mira is 1.62; in the test with nos (MAPPIT configuration: N-C) it was 0.0947; in the test with nos (MAPPIT configuration: N-N), 0.243.

B6: Cp1 (protein)
chain: MNHLGVFETRFRPRTRHKSQRAQLIPEQITMRTAVLLPLLALLAVAQAVSFADVVMEEWHTFKLEHRKNYQDETEERFRLKIFNENKHKIAKHNQRFAEGKVSFKLAVNKYADLLHHEFRQLMNGFNYTLHKQLRAADESFKGVTFISPAHVTLPKSVDWRTKGAVTAVKDQGHCGSCWAFSSTGALEGQHFRKSGVLVSLSEQNLVDCSTKYGNNGCNGGLMDNAFRYIKDNGGIDTEKSYPYEAIDDSCHFNKGTVGATDRGFTDIPQGDEKKMAEAVATVGPVSVAIDASHESFQFYSEGVYNEPQCDAQNLDHGVLVVGFGTDESGEDYWLVKNSWGTTWGDKGFIKMLRNKENQCGIASASSYPLV
With B6, the MAPPIT interaction score with kappaB-Ras is 0.259.

B7: pcs (protein)
chain: MSSAEDGELDPQIQIELENLNSATDEINKLEIELEEANSTFRILLNESTRRLKVSSKKLGNCIEKARPYYEALDKAREAQIECQKAAVKFQRANEIHAAAKETVALAEQRFMSNSHEWQFDNAWQEMLNHATQKVMDAETQKADCHAEHQRLTKLFNAAEQKLQQLEDRFRRSINKSRPYFEEKQVCQDQLQTQKNRIQELQQQVAGAKSTYSTALRNLERISEDIHRQRGDFPTPPGPREPGVGAELNSPTSSALPSLPDFQLELEKCDYPSIAGSQMSLGAKTPQAAAETEDEEDACDYDETGAGELRGVVDERDLEALRQKVKILAVRPIEGGDGQQQNDVWEHELKATVDKLDHLMMLKETAKRQQTNRLKSTEQRPDSLGAEALKRHCDVVEVKVTSCATTASLPVTPHHQLNHLAPPTPIKKLQQQLAPLPSVNVSMRELPLLARLSNELLDRSSAAFGGVRKTLRRRSLE
For B7, in the test with lwr (pair source set: Curagen_low_conf), the MAPPIT interaction score is -0.177.

B8: cN-IIIB (protein)
chain: MGFDEKREPTGGRLRLQDIPALTQDHCRMRDPAEVERIINEFVIGGPERMQIVSDFDYTITKQRTEDGGAVPSSFGIFNACQSLPENFKAETDKLYHKYRPIEIDPHMPIAEKVQYMIEWWTKSGELTSGFPFDQSEIDQIASKYTHALRDRTHEFFADLQRLGIPTLVFSAGLGNSVVSVLRQANVLHPNVKVVSNFLQFRDGLLDGFQQPMIHTFNKNETVLNETSEYYDLVHTRDHIIVMGDSIGDADMASGVPASSHIMKIGFLFDHVEANMKKYMDTFDIVLVDDQTMDVPRTLLSLIEKQHKLNLEAPKQSSL
As for B8, the figures for the MAPPIT interaction score with mal and with otp were 1.36 and -0.311, respectively.

B9: CG12259 (protein)
chain: MAHYKGAASEAGRAAQLMKKREIQQQEIEFRKKKIEEELKLDKIENKFATHYDAVEQQLKSSTIGLVTLDEMKAKQEDIVREREKKLAQKKDEKDREKQRALEAIQAEKNKQKRQIQALSFNLDDDEEEEEEDDEDHDKKQLKIKQEDQPKPKWTEIKEDILPIKKKKICKNPDVDTSFLPDREREEQENRLREQLRQEWVMQQAELKDEDISITFSYWDGSGHRRNVLMKKGNSIYQFLQKCLELLRKEFIELKTVMADQLMYVKEDLILPHHYSFYDFIVTKARGKSGPLFQFDVHDDVRMISDASVEKEESHAGKVLLRSWYERNKHIFPASRWEPYDPTKSYDKYTIKDKDKSKK
Take B9: the MAPPIT interaction score with lwr (pair source set: Finley_Y2H) is 0.18.

B10: Cp190 (protein)
chain: MGEVKSVKVDNWGVFFLQKLQNFFNKTDYCDLTLQFRDNSQLKVHRLVLSACTDYFNVLEQTCEIVDDALIMPNEFQADVVVPIVNFMYTGTLEFELKMYGKLLRTAKEMNMTVLLKLLEAHRRTMENVNRQQRPPSPKGIRRRTVGQPSSGLPQQRVLGPSPQSRNVATPIAQRANTQRGSTGNTMSRTSGGSNRSPYGDSSNVKQEPTSPFEQLRKGYNNNKRPAQTSLLSPPSKKPSLEEVKEFAEQQRMRKQIAAEYGDNDPEYDGGMLYDDVHAGDDDDDDMPPQPSTSKQQSPQGTQTQLEHGSTTIILKQDSPSQTPTIIVKDSSNAKLNHTKIIAEVLRQYPHIVKGHKNIKLKIMPNTPAAPTEKSAPATVKPPANQSSATTSPHKKLHVSFKADKSTPLITAQQKAASSQQKSGTSQTTGNQGTGANPPANTAAAQKRRIDSKTMHALIAQGAENTTGPWLCLRCGVNGRPISIPSYRGFRRHLINTHKETIDPALCEHCGWRSVNNRELHFHMYMEHQTKSLLYTFAECALCNQSYRTKGELEAHINEVHTDDNKQQCIYCNKVFEQELQLYRHMKSYHKEQALEDGIIDETDEEFLGSQDEEEEAEGDEEQEPEQTGKVRILSDISLPATSAITVQQAQQEQLQEEDVEQVQQEVKFVGADGNEVELTDEQRKEILSQLNQQQAGATAGGVVMVLSEPEAEHVKQETDEKSLAGTEEEYDDSQIYSELGAADSVESAKKNIADESKESIDNLEWAENLIAESEEQSNKEPKSDKPRDDISEKLKELTGDWTEDENDDDVDDKPATAELASELANKDPEPTVHEEEDDIDLALQSLHKGPEEATEEKASEESVTSADDAVDAVPNINSQPEKMDVDSEAADEKASKAEVQIKKEAELENDQEEFIKEDSPIPHSDSVAELREAVTASEGEDDVHLEADNIRKELLDELIAEAEKPDQEKDIVQSEENATTEALDRSVTDEDDLVPPTQVSTEQMEIDEPAAEKAAENNEDTRTADEKEAVEDKPNQTQDVTTAEKPTLESAKAGDEATSGEAASVDKVKSLISEWGDDDEDEDENGVSAAAKEEL
As to B10, the figures for the MAPPIT interaction score in the test with mod(mdg4) (MAPPIT configuration: N-C), with mod(mdg4) (MAPPIT configuration: N-N) and with su(Hw) were 2.63, -0.119 and -0.381, respectively.

B11: CG6153 (protein)
chain: MPHGHSHDHGGCSHEASDVDHALEMGIEYSLYTKIDLDNVECLNEETDGQGKSVFKPYEKRQDLSKYVESDADEELLFNIPFTGNIKLKGIIISGANDDSHPNMVKIFKNRPRMTFDDARAKPDQEFQLTRDARGEIEYSPKVVTFSSVHHLSLYFPSNFGEDITRIYYIGLRGEFTEAHYHGVTICNYESRANAADHKEKAFDGVGRAIQ
On to B11, for which the MAPPIT interaction score with mnb is 1.74.
